“And” between values parts separate entries of the source, which are not always exact repeats. Equal values may be shown once. About 1,100 (1.5%) of roughly 74,000 compounds were called active. Roughly 5% stayed inconclusive and do not appear here. This excerpt belongs to a sample that is enriched for actives. A number with no mark means an inactive call. The call rests on the fitted dose curve; in most records, active means well fitted inhibition curve with a large enough effect; inconclusive means small, poorly fitted or top-dose-only effect; inactive means no such curve, though single readings can be large or run the other way. Non-standard residues stand in square brackets, D forms with d. Residues, ends and D or L forms follow the SMILES beside them. Groups on a side chain read outwards from the residue. *: point of attachment. X2 = CCC(C)C(N)C1=NC(C(=O)*)CS1; Orn = NCCC[CH](N)C(=O)O
On the % scale 0 is the no-effect control and ±100 the full control effect; potency means the concentration at half of the fitted maximal effect.

Sequence of Polyunsaturated fatty acid lipoxygenase ALOX15 (Homo sapiens) (P16050 whole entry, looked up): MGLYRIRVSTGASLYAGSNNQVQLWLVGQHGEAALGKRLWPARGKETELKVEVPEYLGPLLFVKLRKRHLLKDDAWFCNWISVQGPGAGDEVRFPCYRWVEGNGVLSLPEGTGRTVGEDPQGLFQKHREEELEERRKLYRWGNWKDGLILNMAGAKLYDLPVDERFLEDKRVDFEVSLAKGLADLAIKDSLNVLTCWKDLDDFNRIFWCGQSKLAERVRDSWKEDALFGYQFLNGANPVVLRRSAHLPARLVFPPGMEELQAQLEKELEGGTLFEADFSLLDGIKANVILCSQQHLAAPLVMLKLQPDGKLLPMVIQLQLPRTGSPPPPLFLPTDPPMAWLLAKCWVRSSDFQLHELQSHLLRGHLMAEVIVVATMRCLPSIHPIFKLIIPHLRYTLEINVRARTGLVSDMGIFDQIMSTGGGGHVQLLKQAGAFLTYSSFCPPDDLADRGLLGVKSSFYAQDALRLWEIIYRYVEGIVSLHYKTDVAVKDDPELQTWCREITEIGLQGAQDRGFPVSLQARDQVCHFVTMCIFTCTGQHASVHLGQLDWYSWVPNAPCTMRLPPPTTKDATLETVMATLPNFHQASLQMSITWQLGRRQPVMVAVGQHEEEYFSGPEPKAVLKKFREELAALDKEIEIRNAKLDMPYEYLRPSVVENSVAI

The assay addresses Polyunsaturated fatty acid lipoxygenase ALOX15 (Homo sapiens) (UniProt P16050). In words: qHTS Assay for Inhibitors of 15-hLO (15-human lipoxygenase). Further: nearly all actives have a fitted effect of over 55% in size. To be noted: purified 15hLO-1, xylenol orange hydroperoxide absorbance; series mostly up to 57.1 µM; activity change, negative = inhibition: at the top concentration. A digest of the protocol: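 Purified human 15hLO-1 (40 nM final) in 25 mM Hepes pH 7.5, 0.01% Triton X-100 was preincubated with compound 15 min at room temperature, then reacted 6 min with 50 uM arachidonic acid; hydroperoxide detected by Fe-XO, 573/405 nm absorbance ratio.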
(In general: In qHTS, concentration-response curves come from the screen itself.)
For the molecule `C=CCn1c(=O)c2ccccc2n2c(SCC(=O)N3CCCc4ccccc43)nnc12`, the “activity change, negative = inhibition” value is -27.3%.

Take `O=C1C[C@@H](O)[C@@H](O)[C@H]2[C@@H]3C(=O)N(Cc4ccc5c(c4)OCO5)C(=O)[C@@H]3CC[C@H]12`: the activity change, negative = inhibition was 6.76% [at 11.4 µM] and -0.286% [at 11.4 µM].

For `COc1ccc(/C=C/C(=O)c2ccc(OC)cc2O)cc1`, the activity change, negative = inhibition is -1.36% [at 11.4 µM].

On to `CC1C(O)CC2C(C(=O)O)=CO[C@@H](O[C@H]3OC(CO)C(O)C(O)C3O)C21` (stereo not given in full), for which the “activity change, negative = inhibition” value is 9%.

As to `CO/N=C\[C@@H](C)[C@H](OCc1ccccc1)C(C)C`, the activity change, negative = inhibition is 6.43% [at 11.4 µM].

Turning to `CCCCc1nc2ccccc2c(NC(=O)CN2CCN(C)CC2)c1CCC`, the Potency was 15.8 µM (active).

Regarding `COC(=O)[C@@H]1CC[C@H](C)[C@@H](c2ccc(C)cc2)N1C(=O)c1ccc(/C=N\O[C@@H](C)c2cn([C@H](CO)Cc3ccccc3)nn2)cc1`, the activity change, negative = inhibition is -7.8% [at 11.4 µM] and 0.419% [at 11.4 µM].

`Cc1ccc(C2CC(c3cccc(C)c3)n3nc(N)nc3N2)cc1` (stereo not given): the “activity change, negative = inhibition” value is 12%.

For the molecule `Oc1c(Br)cc(CN(Cc2cc(Br)c(O)c(Br)c2)C2CCCCC2)cc1Br`, the activity change, negative = inhibition is 11.3% [at 11.4 µM].

On to `CC1(C)C=CC(=O)[C@]2(C)C1CC(=O)[C@]1(C)C2CC[C@@]2(C)C(c3ccoc3)OC(=O)C3OC321` (stereo not given in full), for which the “activity change, negative = inhibition” value was -3.65%.

On to `Cc1c(O)cc(O)c2c(=O)c(-c3ccc(O)cc3)coc12`, for which the “activity change, negative = inhibition” value is 6.83%.

For the molecule `O=C(CSc1nnc2scc(-c3ccc(F)cc3)n12)NCc1ccco1`, the “activity change, negative = inhibition” value is 3.22%.

Consider `COc1ccc(COC(=O)N/N=C2/C[C@@H](O)[C@@H](O)[C@@H]3[C@@H]4C(=O)N([C@@H](C)c5ccccc5)C(=O)[C@H]4CC[C@@H]23)cc1`, for which the activity change, negative = inhibition is 7.99% [at 11.4 µM].

Consider `COc1ccc(-c2n[nH]c(C)c2-c2ccc(OC)c(OC)c2)c(O)c1`, for which the “activity change, negative = inhibition” value is -23.3%.

`CO[C@@H]1COC(=O)[C@H](Cc2ccccc2)NC(=O)C/C=C\[C@@H](C)[C@H](OC)COC(=O)[C@@H](C)NC(=O)C/C=C\[C@H]1C`: the activity change, negative = inhibition was 2.31% [at 11.4 µM] and 5.99% [at 11.4 µM].

As to `O=C1[C@H]2[C@H]3[C@H](O)[C@H](O)C/C(=N/OCc4ccccc4)[C@H]3CC[C@@H]2C(=O)N1Cc1ccccc1`, the activity change, negative = inhibition was 6.17% [at 11.4 µM].

Turning to `NC1(C(=O)OCc2ccccc2)CCCC1`, the activity change, negative = inhibition is -11.8% [at 11.4 µM].

For `O=C(O)[C@@H](O)Cc1ccccn1`, the activity change, negative = inhibition was 2.76% [at 11.4 µM].

Regarding `CCOC(=O)c1sc(=S)n2c1[nH]c(=O)c1ccc(C(=O)OC)cc12`, the Potency was 10 µM (active).

For `CN1CCCC1CCO[C@@](C)(c1ccccc1)c1ccc(Cl)cc1` (stereo not given in full), the “activity change, negative = inhibition” value is -10.4%.

Consider `O=C(CSc1nc2[nH]ncc2c(=O)n1-c1ccccc1)N1CCCc2ccccc21`, for which the Potency is 15.8 µM (active).

Take `c1ccc(Oc2ccccc2)cc1`: the “activity change, negative = inhibition” value was -2.93%.

Turning to `CC1(C)OC(C(O)(c2ccccc2)c2ccccc2)C(C(O)(c2ccccc2)c2ccccc2)O1` (stereo not given), the “activity change, negative = inhibition” value was 14.5% [at 11.4 µM].

As to `COc1ccc(OCc2ccc(-c3nc4ccccc4c(=O)n3N)o2)cc1`, the “activity change, negative = inhibition” value was -1.39%.

With `CCOCCCN1C(=O)CN(C2CCCCC2)C(=O)C1c1ccc(OCC)c(OC)c1` (stereo not given), the “activity change, negative = inhibition” value was 2.68%.

For `CN(CCOc1ccc(CC2SC(=O)NC2=O)cc1)c1ccccn1` (stereo not given), the “activity change, negative = inhibition” value is 1.32%.

With `CCC1(C)CC(=O)NC1=O` (stereo not given), the “activity change, negative = inhibition” value is -0.342%.

Consider `CCC(CCC(C)C1CCC2C3CC=C4CC(O)CC[C@@]4(C)C3CC[C@@]12C)C(C)C` (stereo not given in full), for which the “activity change, negative = inhibition” value was -3.31%.

For `CCCCc1nc2ccccc2c(=O)n1NC(=O)c1c(O)c2cccc3c2n(c1=O)CC3`, the “activity change, negative = inhibition” value was 15.9%.

Regarding `C=C(C)C1CC=C(C)C(O)C1` (stereo not given), the “activity change, negative = inhibition” value is -3.82%.

Take `CCCc1nc2c(C)cc(-c3nc4ccccc4n3C)cc2n1Cc1ccc(-c2ccccc2C(=O)O)cc1`: the “activity change, negative = inhibition” value is 3%.

On to `CC[C@@H]1Cc2cc(O)ccc2C2=C1c1ccc(O)cc1C[C@H]2CC`, for which the Potency is 10 µM (active).

In the case of `COc1c(C(C)C)oc2cc3oc(=O)ccc3cc12`, the “activity change, negative = inhibition” value was 1.8%.

For the molecule `COc1ccccc1C(=O)n1nc(-c2ccccc2)nc1N`, the Potency was 12.6 µM (active).

As to `CC1(C)SC2C(NC(=O)COc3ccccc3)C(=O)N2C1C(=O)O` (stereo not given), the “activity change, negative = inhibition” value was -9.13%.

Turning to `Oc1c(Cl)cc(Cl)c(Cl)c1Cc1c(O)c(Cl)cc(Cl)c1Cl`, the Potency was 5.01 µM (active).

Turning to `CC(C)(C)c1ccc(OC2C=CC(C#Cc3ccccc3)OC2CO)cc1` (stereo not given), the activity change, negative = inhibition was -12.4% [at 11.4 µM].

Consider `CC(C)N(CCNC(=O)c1ccc(-n2c(=O)c(=O)[nH]c3ccccc32)cc1)C(C)C`, for which the “activity change, negative = inhibition” value is -1.6%.

Take `C/C(CCN1CCCCc2nc(C)c(C)cc21)=N\O[C@@H](C)c1cn([C@@H]2COC[C@@H]2O)nn1`: the activity change, negative = inhibition was 3.97% [at 11.4 µM].

Take `COC1[C@H](OC(N)=O)C(O)[C@H](Oc2ccc3c(O)c(NC(=O)c4ccc(O)c(CC=C(C)C)c4)c(=O)oc3c2C)OC1(C)C` (stereo not given in full): the “activity change, negative = inhibition” value is -28.3%.

For the molecule `CN(C)CCCCNC(=O)c1ccc(Cc2nc3ccccc3[nH]2)cc1`, the “activity change, negative = inhibition” value is 0.142%.

Turning to `C=CCOC(=O)C(C(C)=O)C(NC(=O)OC)c1ccccc1` (stereo not given), the activity change, negative = inhibition is 13.9% [at 11.4 µM].

Turning to `CCOc1ccc2nc(N3CCCN(C(=O)Nc4ccccc4C)CC3)c(C#N)cc2c1`, the “activity change, negative = inhibition” value is -9.41%.

For the molecule `CCOC(=O)N1CCN(CC(=O)Nc2cc(C)nn2-c2nc3ccccc3s2)CC1`, the “activity change, negative = inhibition” value was 8.06%.

On to `Cc1cc(C)cc(N(C(C)C(=O)Nc2c(C)n(C)n(-c3ccccc3)c2=O)S(C)(=O)=O)c1` (stereo not given), for which the “activity change, negative = inhibition” value is 4.53%.

As to `CCC(C)C(N)C1=NC(C(=O)NC(CC(C)C)C(=O)NC(CCC(=O)O)C(=O)NC(C(=O)NCCCCC2NC(=O)C(CC(N)=O)NC(=O)C(CC(=O)O)NC(=O)C(Cc3cnc[nH]3)NC(=O)C(Cc3ccccc3)NC(=O)C(C(C)CC)NC(=O)C(CCCN)NC2=O)C(C)CC)CS1` (stereo not drawn) (cyclo(DNK([Ile-Glu-Leu-X2])[Orn]IFH); configuration not given here), the “activity change, negative = inhibition” value was -2.63%.

For the molecule `Cc1ccc2nc(CC(=O)c3ccc4ccccc4c3)c(=O)[nH]c2c1`, the activity change, negative = inhibition is -4.04% [at 11.4 µM].

Consider `COc1ccc(C(=O)n2nc(-c3ccc(Cl)cc3)nc2N)cc1OC`, for which the “activity change, negative = inhibition” value was 9.61%.

On to `CCC(=O)Nc1sc(C(=O)N2CCCCC2)c(C)c1C#N`, for which the “activity change, negative = inhibition” value was -0.853%.

Turning to `O=c1cc(-c2ccc(O)c(O)c2)oc2cccc(O)c12`, the Potency was 0.398 µM (active).

Turning to `COc1ccc(C(=O)n2nc(-c3ccc(C)cc3)nc2N)cc1OC`, the “activity change, negative = inhibition” value is 8.21%.

With `Cc1nc2ccccc2c(=O)n1CCCn1ccnc1`, the “activity change, negative = inhibition” value is 17.1%.

Regarding `CCCCn1c(SCC(=O)NCC2CCCO2)nc2ccc(N3CCOCC3)cc2c1=O` (stereo not given), the Potency was 12.6 µM (active).

For `CN1CCN(c2ccc(NC(=O)COc3ccc(Cl)cc3Cl)cc2)CC1`, the “activity change, negative = inhibition” value was -10.2%.

In the case of `C[C@@H]1O[C@@H](OC[C@H]2O[C@@H](Oc3c(-c4cccc(O)c4O)oc4cc(O)cc(O)c4c3=O)[C@H](O)[C@@H](O)[C@@H]2O)[C@H](O)[C@H](O)[C@H]1O`, the activity change, negative = inhibition is -3.77% [at 25.6 µM].

Turning to `O=C(NCc1ccccn1)c1ccc2nc(-c3ccco3)c(-c3ccco3)nc2c1`, the Potency was 3.16 µM (active).

With `COC1C[C@@H](O[C@@H]2C(C)C(=O)OC(C)C(C)C(O)C(C)C(=O)[C@@]3(CO3)CC(C)C(OC3OC(C)CC(N(C)C)C3O)C2C)OC(C)[C@@H]1O` (stereo not given in full), the activity change, negative = inhibition result is “inactive”.

Consider `CC(C)c1ccc2c(c1)c(SC(C)(C)C)c(CC(C)(C)C(=O)O)n2Cc1ccc(Cl)cc1`, for which the Potency is 12.6 µM (active).

`CC(C)CO/N=C1/C[C@@H](O)[C@@H](O)[C@@H]2[C@@H]3C(=O)N(C[C@@H]4CCCO4)C(=O)[C@H]3CC[C@@H]12`: the activity change, negative = inhibition was 9.84% [at 11.4 µM].

With `COC(=O)[C@@H]1CC[C@H](C)[C@@H](c2ccc(C)cc2)N1C(=O)c1ccc(/C=N\OC[C@@H](O)COCc2ccco2)cc1`, the activity change, negative = inhibition was -2.65% [at 11.4 µM].

For `Clc1ccc(CSc2nnc([C@@H]3CCCN3)o2)cc1`, the “activity change, negative = inhibition” value was 2.51%.

In the case of `COc1cccc([C@H]2Oc3ccc(OC)cc3/C(=N\OCC[C@@H]3C=C[C@H](OC(C)=O)[C@H](COC(C)=O)O3)[C@@H]2O)c1`, the “activity change, negative = inhibition” value is 7.41% [at 11.4 µM].

For `CC1(C)OC2CO[C@]3(COS(N)(=O)=O)OC(C)(C)OC3C2O1` (stereo not given in full), the “activity change, negative = inhibition” value was 0.158%.

As to `C=CCn1c(CSc2nc3ccccc3s2)nnc1SCC(=O)NCc1ccco1`, the “activity change, negative = inhibition” value is -9.16%.

With `Cc1cc(C(=O)O)ccc1[N+](=O)[O-]`, the “activity change, negative = inhibition” value is -12.9%.
